From PubChem BioAssay AID1986 (Sanford-Burnham Center for Chemical Genomics, 2009)
About 890 (0.31%) of roughly 290,000 compounds were called active. No stated cut-off is given here; in the data, active means inhibition mostly above about 52% (no sharp cut-off); inactive means mostly below about 76%. The list comes from a sample in which actives are over-represented; it also holds similar structures and randomly drawn compounds.

Experiment: cell-free HIV fusion peptide-binding blockers – biochemical, uHTS, fluorescence dequenching, primary screen (AID 1986)
Conditions: 30 min, stronger effect = higher value
[1] = measured here: repeat confirmation average inhibition, at 18.6 µM

Row | SMILES | inhibition (at 20 µM) | inhibition [1]
1 | CCOC(=O)c1ccc2c(c1)C1C=CCC1C(C(=O)O)N2 (stereo not drawn) | 66.5% (inactive) | 40.8%
2 | O=C(CSc1nc2scc(-c3ccco3)c2c(=O)n1-c1ccccc1)N1CCOCC1 | 4.2% (inactive) | 
3 | CCOC(=O)c1ccc(NC(=O)c2ccc(CN3CCOCC3)cc2)cc1 | -0.8% (inactive) | 
4 | O=C(O)CC(C(=O)O)N1C(=O)/C(=C/C=C/c2ccco2)SC1=S (stereo not drawn) | 65.6% (inactive) | 23.1%
5 | Cc1ccc(S(=O)(=O)N(CC(=O)Nc2ccccc2C(=O)O)c2ccccc2)cc1 | 10.7% (inactive) | 
6 | O=C(CCCN1C(=O)/C(=C\c2ccco2)SC1=S)Nc1ccc2ccccc2c1 | 65.1% (inactive) | 3%
7 | COc1cc(/C=C2\SC(=S)N(C(C(=O)O)c3ccccc3)C2=O)ccc1O (stereo not drawn) | 47.4% (inactive) | 
8 | CCCCNC(=O)Nc1nnc(SCC(=O)OCC)s1 | -2.1% (inactive) | 
9 | Cc1ccc(S(=O)(=O)Nc2nc(-c3ccc(F)cc3)cs2)cc1 | 20% (inactive) | 
10 | O=[N+]([O-])c1ccc(S(=O)(=O)Nc2nc3ccccc3nc2Nc2ccccc2)cc1 | 1% (inactive) | 
11 | CC(=O)OCCNc1cc(N2CCN(C)CC2)c2noc3c2c1C(=O)c1ccccc1-3 | -2% (inactive) | 
12 | O=C(CCN1CCc2ccccc2C1)c1ccc2c(c1)OCCO2 | 1.4% (inactive) | 
13 | C(=N\NC1=Nc2cccc3cccc1c23)/c1ccccc1 | 20.5% (inactive) | 
14 | O=C(O)c1c2c(nc3ccccc13)/C(=C/c1ccc(O)cc1)CCC2 | 6.1% (inactive) | 
15 | CC1CCc2c(sc(NC(=O)C3c4ccccc4Oc4ccccc43)c2C(N)=O)C1 (stereo not drawn) | -1.5% (inactive) | 
16 | Cc1nc(Oc2cccc(Cl)c2)c2oc3ccccc3c2n1 | -0.8% (inactive) | 
17 | O=c1/c(=C/c2ccc(O)c([N+](=O)[O-])c2)sc2nc3ccccc3n12 | 50.3% (active) | 
18 | O=C1OC(c2ccc(F)cc2)=C/C1=C\c1ccc([N+](=O)[O-])o1 | 77.6% (active) | 
19 | COC(=O)c1cc(=O)c2cccc(OC)c2[nH]1 | -2.4% (inactive) | 
20 | CCOc1ccc(-c2nn(-c3ccccc3)cc2/C=C2\SC(=S)N(C3CCS(=O)(=O)C3)C2=O)cc1 (stereo not drawn) | 78.9% (active) | 85%
21 | Cc1cccc(C2=N/C(=C\c3cccs3)C(=O)O2)c1 | 4.7% (inactive) | 
22 | Cc1ccc2nc3c(c(Nc4cccc(O)c4)c2c1)CCC3 | -1.7% (inactive) | 

Row | SMILES | inhibition (at 20 µM) | inhibition [1]
23 | NC(=O)c1sc2nnc(-c3ccccc3)c(-c3ccccc3)c2c1N | 1.6% (inactive) | 
24 | O=C(CCN1C(=O)/C(=C\c2ccco2)SC1=S)Nc1ccc(C(=O)O)c(O)c1 | 75.4% (active) | 
25 | Cc1ccc(-c2[nH]c(-c3ccc(C(=O)O)cc3)nc2-c2ccccc2)cc1 | 61.6% (inactive) | 27.3%
26 | COCCN(CCOC)Cc1c(O)ccc2c1O/C(=C\c1ccc(C)o1)C2=O | 27.4% (inactive) | 
27 | S=c1[nH]nc(-c2ccccc2)n1/N=C/C=C/c1ccco1 | 51.2% (inactive) | -0.2%
28 | CCN(CC)C(=O)Cn1cc(S(=O)(=O)CC(=O)Nc2ccccc2C)c2ccccc21 | 1.2% (inactive) | 
29 | O=C(O)C1Nc2c(C(F)(F)F)ccc(Cl)c2C2C=CCC12 (stereo not drawn) | 37.7% (inactive) | 
30 | O=C(Nc1ccn(Cc2ccccc2F)n1)c1ccc(COc2ccc(Br)cc2)cc1 | -0.1% (inactive) | 
31 | Cc1ccc(/C=C(\CCC(=O)O)c2nc3ccccc3s2)cc1[N+](=O)[O-] | 27.3% (inactive) | 
32 | C=CCn1c(SC(C)C(=O)NCc2ccc3c(c2)OCO3)nnc1C1CCCCC1 (stereo not drawn) | -0.3% (inactive) | 
33 | Cc1nn(-c2ccccc2)c(Cl)c1/C=N/Nc1ccc(S(=O)(=O)Nc2ccccc2C(=O)O)cc1[N+](=O)[O-] | 73% (active) | 
34 | CC(=O)Sc1nc(-c2ccccc2)[nH]c1S(=O)(=O)c1ccc(C)cc1 | 60.7% (active) | 
35 | CNC(=O)c1ccc(-c2cc(C(F)(F)F)nn2C)s1 | -1.4% (inactive) | 
36 | Cc1cccc(NC(=O)c2ccc(NCCc3ccccc3)c([N+](=O)[O-])c2)c1 | 96.9% (active) | 58.9%
37 | Cc1cc(C(=O)Nc2cccnc2)cs1 | 0.7% (inactive) | 
38 | Clc1ccc(Cn2c(/C=C/c3ccco3)nc3ccccc32)cc1 | 58.4% (active) | 
39 | CCN(CC)c1ccc(/C=C2\SC(=O)N(C(C)C)C2=O)o1 | 56.4% (active) | 
40 | COc1ccccc1CN(C)C(=O)CNC(=O)c1cccc(Cl)c1 | 0.2% (inactive) | 
41 | CC(C)Cn1c(N)c(C(=O)COC(=O)c2ccncc2)c(=O)n(C)c1=O | 0.1% (inactive) | 
42 | COc1cc2c(cc1O)CC[n+]1cc3c(OC)c(OC)ccc3cc1-2 | 0.6% (inactive) | 
43 | COc1ccc(Nc2nc3ccccc3nc2NS(=O)(=O)c2cccs2)c(OC)c1 | 51.5% (active) | 64.5%
44 | N#C/C(=C\c1ccccc1OCc1ccc(C(=O)O)cc1)c1ccccc1 | 19.1% (inactive) | 

Row | SMILES | inhibition (at 20 µM) | inhibition [1]
45 | CCOC(=O)C(C)N1C(=O)S/C(=C\c2ccc(-c3ccccc3C(=O)O)o2)C1=O (stereo not drawn) | 22.7% (inactive) | 
46 | CCCN1CCN(C(=O)CCn2c(=O)c3cccn3c3cccnc32)CC1 | 0.2% (inactive) | 
47 | Cc1c(N=C2N=C(NC(=O)c3ccc(F)cc3)c3ccccc32)c(=O)n(-c2ccccc2)n1C | 74.4% (active) | 
48 | Cc1ccc(N=Cc2c(O)n(-c3nccs3)c(=O)c3ccccc23)c(C)c1 | 75.3% (active) | 103%
49 | Cc1cccc(NC(=O)NC2CCCc3ccccc32)c1 (stereo not drawn) | -2.1% (inactive) | 
50 | COc1cc(CO)cc(Br)c1OCC(=O)O | 0% (inactive) | 
51 | COc1ccc(N(CC(=O)N2CCc3ccccc3C2)S(C)(=O)=O)cc1 | -1.6% (inactive) | 
52 | Cc1ccc(N=Cc2cccc(O)c2O)c(C)c1 | -1.8% (inactive) | 
53 | N#C/C(=C/c1ccc(N2CCOCC2)o1)c1nc2ccccc2[nH]1 | 52.1% (active) | 
54 | O=[N+]([O-])c1sccc1CS(=O)(=O)c1ccccc1 | -1.5% (inactive) | 
55 | COC(=O)c1ccc(COc2ccc(/C=C(\C#N)c3nc4ccccc4[nH]3)cc2OC)o1 | 4.4% (inactive) | 
56 | O=C(N/N=C/c1cc2c(cc1Br)OCO2)c1cc2ccccc2o1 | -0.4% (inactive) | 
57 | COc1ccc([N+](=O)[O-])cc1/C=N/NC(=O)/C(=C\c1cccs1)NC(=O)c1ccccc1 | -1.3% (inactive) | 
58 | O=C1/C(=C\c2ccco2)SC(=S)N1c1ccc(O)cc1 | 57.7% (inactive) | -2%
59 | Cc1cccc(N=Nc2c(O)[nH]c3ccc(F)cc23)c1 | 95% (active) | 136%
60 | Cc1ccc(C)c(N2C(=N)S/C(=C\c3ccc(-c4ccccc4C(=O)O)o3)C2=O)c1 | 52.1% (inactive) | 18.9%
61 | COC(=O)N=Nc1c(O)[nH]c2ccc(Br)cc12 | -0.3% (inactive) | 
62 | O=C(Nc1cccc(C(F)(F)F)c1)/C(=C/c1ccco1)NC(=O)c1cccs1 | 15.1% (inactive) | 
63 | Cc1cc(/C=C\c2ccccc2)nc2ccccc12 | 1.2% (inactive) | 
64 | Cc1c(N=C2N=C(NC(=O)Nc3ccc(Cl)cc3)c3ccccc32)c(=O)n(-c2ccccc2)n1C | 137% (inactive) | 
65 | COc1ccc2sc(/C=C/c3ccccc3O)[n+](C)c2c1 | 69.1% (active) | 88.7%
